Results as given in PubChem BioAssay AID463212 (Sanford-Burnham Center for Chemical Genomics, 2010).
Hit rate of the full screen: of about 330,000 compounds, about 4,400 (1.3%) were called active.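 The calls were made as follows: active = growth inhibition of the mutant yeast at or above 50%; inactive = the rest.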 What follows is part of a selection rich in actives, with near analogues and random picks from the rest.

Experiment: growth inhibitors of tim23-1 mutant yeast, primary screen, luminescence, uHTS (AID 463212);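 also: temperature-sensitive mutant grown at 25 °C; plate controls were DMSO-treated mutant yeast for no effect and medium wells lacking yeast for full effect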
Conditions: S. cerevisiae tim23-1 growth, BacTiter-Glo luminescence, 24 h; at 20 µM; stronger effect = higher value

inhibition, active:
O=C(N/N=C\c1cccc(Br)c1)c1ccccc1-n1cccc1 53.7%
Fc1ccccc1-c1cc2cc3c(cc2cn1)OCO3 54.8%
CCCCC(CC)CNC(=O)C(=O)C1C(=O)Nc2ccccc21 (stereo unspecified) 51.7%
O=c1oc(-c2ccccc2NS(=O)(=O)c2ccc(Cl)cc2)nc2ccccc12 59.8%
COc1ccc(C(=O)O/N=C(\N)Cc2ccc(Cl)cc2Cl)cc1OC 60.3%
COc1cc(/C=N/Nc2nc3ccccc3s2)ccc1O 51.9%
COc1ccc(CS(=O)/C(Cl)=C(/Cl)C(=O)Nc2ccc(OC)nc2)cc1 (stereo unspecified) 85.7%
O=[N+]([O-])c1ccccc1S(=O)(=O)Nc1cccc2cccnc12 57.4%
O=C1CC(Sc2ncn[nH]2)C(=O)N1c1ccccc1 (stereo unspecified) 51%
O=C1C=C(c2cccc(Cl)c2O)C[C@@H](c2ccc(F)cc2)C1 63.4%
Cc1cccc(C)c1N1C(=O)CN(Cc2ccccc2)C1=S 54.6%
CN(C(=O)CC(NC(=O)c1ccccc1)(c1ccccc1)c1ccccc1)c1ccccc1 51.5%
CC(=O)Oc1ccc(N(C(C)=O)S(=O)(=O)c2ccc3ccccc3c2)cc1Br 59.3%
CNC(=O)/C(C#N)=C/c1c(F)cccc1Cl 75.8%
COc1cc(/C=C2/C(=O)ON=C2C)ccc1OCc1ccccc1F 66.9%
Cc1ccc2cc3cc(C(=O)N4CCCCCC4)oc3nc2c1 53.8%
CC(=O)N1N=C(c2ccncc2)OC1(Cc1ccccc1)Cc1ccccc1 52.9%

inhibition, inactive:
O=C(CSc1ncn[nH]1)NCc1ccc2c(c1)OCO2 -3.54%
Cc1cc(Cl)ccc1C(=O)C1CCCN(C(=O)c2nonc2C)C1 (stereo unspecified) 41.7%
O=C(CN1CCC(NC(=O)C2CC2)CC1)Nc1ccccc1[N+](=O)[O-] 8.81%
COc1ccc(-c2nc3cnccn3c2NC2CCCCC2)cc1-c1cccc(Cl)c1 21.6%
CC(C)(C)c1ccc(CN2C(=O)c3ccccc3S2(=O)=O)cc1 22.3%
O=C(Nc1ccccc1F)c1ccccc1-c1ccc(C(F)(F)F)cc1 16%
COc1ccc(OCCn2ccnc2C)cc1 -7.96%
O=C(N/N=C1\CCSC1)c1cc(Cl)ccc1O 7.53%
COC(=O)c1ccc2ccccc2c1OC1OC(CO)C(O)C(O)C1NC(C)=O (stereo unspecified) 2.47%
O=C(NC1CCCC1)C(c1ccc(Cl)cc1)N(C(=O)c1csnn1)C1CC1 (stereo unspecified) 11.6%
CCCCC1(C(=O)OCC)NC(c2ccc(O)cc2)C2C(=O)N(c3ccccc3)C(=O)C21 (stereo unspecified) 1.2%
CCOc1cc2[nH]c(=S)n(CCN3CCCCC3C)c(=O)c2cc1OCC (stereo unspecified) 14.8%
COc1ccc(C(=O)Nc2cccc(NC(=O)c3ccc(OC)cc3OC)n2)c(OC)c1 -26.2%
Cc1[nH]c2ccccc2c1-c1ccc(Cl)nn1 5.43%
COC(=O)CSC1=C(C#N)C(c2ccccc2OC)C(C(=O)OC)C(=O)N1 (stereo unspecified) 12.9%
Cc1cc(C(=O)CCl)c(C)n1CC1COc2ccccc2O1 (stereo unspecified) 34.4%
CC(C)c1ccc(NC(=O)[C@@H](NC(=O)N2CC(=O)Nc3ccccc32)C(C)C)cc1 10.9%
COc1ccc(C2NC(=O)c3ccccc3N2)cc1 (stereo unspecified) 16.7%
O=C(O)Cn1c(Cc2ccccc2)nc2ccccc21 -1.32%
C(=N\Nc1ccc2ccccc2n1)/c1ccc2c(c1)OCO2 18.7%
Cc1ccc(C(=O)NCC(=O)NCc2cc(=O)n(C)c(=O)n2C)cc1 16.1%
C/C(=N/NC(=O)CN1CCN(S(=O)(=O)c2ccc(Br)cc2)CC1)c1ccncc1 4.89%
O=C(NC1CCCCCC1)C1CCN(C(=O)c2ccc(Cl)cc2)CC1 15.7%
O=[N+]([O-])c1ccc2oc(-c3cccc(O)c3)nc2c1 29.8%
COc1ccc(C(=O)ON=C2c3ccccc3-c3ccccc32)cc1OC 0.197%
O=C(N[C@H]1C/C=C\C(c2ccc(F)cc2)N(Cc2ccccc2)C(=O)C1)OCC1c2ccccc2-c2ccccc21 (stereo partly specified) 38.6%
CC(C)(C)NC(=O)CSc1nnc(NC(=O)CCc2ccccc2)s1 8.92%
O=C(c1ccc(S(=O)(=O)NCc2ccco2)cc1)N1CCN(c2ccccc2)CC1 19.3%
O=C(Nc1ccc(Br)cc1)c1cc(S(=O)(=O)Nc2ccccn2)ccc1Cl -0.209%
Cc1ccc(C(C(=O)NCC2CCCO2)N(C(=O)c2snc(C(N)=O)c2N)c2ccc(C(C)C)cc2)o1 (stereo unspecified) 32.2%
CC(C)=C1SC(N2CCN(c3cccc(C)c3)CC2)=NC1=O 14.1%
CN=C(c1ccccc1)c1c(C)cccc1C 3.2%
C/C(=N\NC(=S)NCc1ccccc1)C1CCCCC1 22.7%
CC(C)NC(=O)NNc1c(Cl)cncc1Cl 2.69%
O=S(=O)(c1cccc2nonc12)N1CCN(c2cccc(Cl)c2)CC1 22.8%
CCN(CC)S(=O)(=O)c1ccc(CNC(=O)CN2C(=O)NC3(CCc4ccccc43)C2=O)cc1 (stereo unspecified) 9.27%
CC(=O)C1=C(C)NC(C)=C(C(C)=O)C1c1cn(-c2ccccc2)nc1-c1cccs1 29.1%
O=C(NC1CC2CCCC(C1)N2C(=O)N1CCCCC1)C1CCCCC1 (stereo unspecified) 19.4%
Cc1ccc(C2=C/C(=C\c3cccnc3)C(=O)O2)cc1 33.4%
O=C(Nc1ccccc1N1CCOCC1)c1ccncc1 -8.11%
O=C(NCC(=O)N(CC1CCCO1)C(C(=O)NC1CCCCC1)c1ccccc1)c1ccco1 (stereo unspecified) 14.7%
O=C1c2ccccc2C(=O)N1CCC(c1ccccc1)c1ccco1 (stereo unspecified) 22.6%
O=C(Nc1ccc(N2CCOCC2)nc1)c1c(F)cccc1F -3.3%
COc1ccc(CCNC(=O)CN(c2ccccc2)S(C)(=O)=O)cc1 10.1%
CC(C(=O)NC1CCCC1)N(c1ccc(Oc2ccccc2)cc1)S(C)(=O)=O (stereo unspecified) 29.3%
Cc1ccc(C(=O)OC2CCCN(C)C2)cc1 (stereo unspecified) -2.9%
O=S(=O)(c1ccc(SCc2ccc(Br)cc2)nc1)N1CCOCC1 6.55%
O=S(=O)(Nc1ccc(O)c2ccccc12)c1ccc(OC(F)(F)F)cc1 28.5%
CCOC(=O)NC(=O)/C(C#N)=C\c1ccccc1 4.67%
COCC(C)OC(=O)c1c(N)n(CCCN2CCOCC2)c2nc3ccccc3nc12 (stereo unspecified) 5.92%
CC(=O)n1c(C=Nc2ccccc2)c(O)c2ccccc21 10.8%
COc1cc(N2C(=O)CSC2=S)cc(OC)c1OC 23.9%
COc1cccc(NC(=O)CN(C)C(=O)CSCc2nc3scc(-c4cccs4)c3c(=O)[nH]2)c1 4.94%
CC(C(=O)Nc1ccccc1-c1ccccc1)N1CCOCC1 (stereo unspecified) 7.67%
COC(=O)c1cn(C)c2ccc(S(=O)(=O)N3CC(C)CC(C)C3)cc2c1=O (stereo unspecified) 17.1%
COc1ccc(C(c2nnnn2C2CCCCC2)N2CCN(c3ccccc3F)CC2)cc1 (stereo unspecified) 14.3%
O=C(COC(=O)C1CCCCC1)Nc1ccc([N+](=O)[O-])cc1 2.5%
Nc1cc(OC(=O)c2ccccc2Br)nn1S(=O)(=O)c1ccccc1 37.3%
Oc1c(CN2CCCC2)cc(COCc2ccccc2)c2cccnc12 12.2%
[O-][n+]1c2c(nn1-c1ccc(Cl)c(Cl)c1)-c1nonc1CC2 4.72%
CCn1c(SCC(=O)Nc2cc(C)ccc2C)nnc1-c1cnccn1 5.06%
Nc1nc2n(n1)C(c1ccco1)CC(c1ccc(Cl)c(Cl)c1)N2 (stereo unspecified) 20.6%
Cc1cc(C(=O)OC(C)C(=O)NC2CCCCC2C)c(C)o1 (stereo unspecified) -5.23%
CC(=O)C[C@@H](O)CC(=O)[C@H]1OC(=O)CCCCCCc2ccccc21 12.8%
Cc1[nH]c2ccccc2c1/C=C(/C#N)C(=O)NC(C)C 10.2%
Fc1ccccc1/C=C1\CCCC2=C1Nc1ncnn1C2c1ccccc1F (stereo unspecified) 34%
CCC(=O)Nc1sc(C(=O)Nc2ccccc2)c(C)c1C(=O)OC 32%
CC[C@]12c3[nH]c4ccc(OC)cc4c3CCN1C(=O)C(CC(=O)NCCN1CCOCC1)C[C@@H]2C(=O)N1CCN(C(=O)C2CC2)CC1 (stereo partly specified) 26.2%
COc1cc(/C=N/NC(=O)CCc2n[nH]c(=O)[nH]c2=O)ccc1O 5.73%
CC(C)(C)NC(=O)CN1CCC(NC(=O)C23CC4CC(CC(C4)C2)C3)CC1 18%
COc1ccc(C(=O)CCC(=O)Nc2ccc(Cl)cc2)cc1 12.1%
Cc1nc2cc(S(=O)(=O)C(F)(F)F)ccc2s1 -1.26%
O=C(Nc1cccc(-c2nc3ncccc3o2)c1)c1ccco1 4.7%
CCCCN1C(=O)CC(N2CCOCC2)C1=O (stereo unspecified) -1.61%
O=C(Nc1ccc(NC(=O)c2cccs2)cn1)c1ccco1 17.2%
O=C(O)c1ccc(/C=N/NC(=S)NCc2ccccc2)cc1 -1.86%
COC(=O)c1sccc1NC(=S)Nc1ccc(C)cc1 22.6%
CCCc1nnc(SCC(=O)N2C(C)CCCC2C)n1CC (stereo unspecified) 1.57%
CN1C(=O)/C(=C\c2cc(Br)cs2)c2ccccc21 24.9%
